# Assay results reported in ChEMBL document CHEMBL2218924, “A broad activity screen in support of a chemogenomic map for kinase signalling research and drug discovery” (Biochem J, 2013).
# Key:
# [1] = biological target: T1, Serine/threonine-protein kinase haspin (Homo sapiens) (UniProt Q8TF76); details: at 1 µM
# T1 sequence (whole entry): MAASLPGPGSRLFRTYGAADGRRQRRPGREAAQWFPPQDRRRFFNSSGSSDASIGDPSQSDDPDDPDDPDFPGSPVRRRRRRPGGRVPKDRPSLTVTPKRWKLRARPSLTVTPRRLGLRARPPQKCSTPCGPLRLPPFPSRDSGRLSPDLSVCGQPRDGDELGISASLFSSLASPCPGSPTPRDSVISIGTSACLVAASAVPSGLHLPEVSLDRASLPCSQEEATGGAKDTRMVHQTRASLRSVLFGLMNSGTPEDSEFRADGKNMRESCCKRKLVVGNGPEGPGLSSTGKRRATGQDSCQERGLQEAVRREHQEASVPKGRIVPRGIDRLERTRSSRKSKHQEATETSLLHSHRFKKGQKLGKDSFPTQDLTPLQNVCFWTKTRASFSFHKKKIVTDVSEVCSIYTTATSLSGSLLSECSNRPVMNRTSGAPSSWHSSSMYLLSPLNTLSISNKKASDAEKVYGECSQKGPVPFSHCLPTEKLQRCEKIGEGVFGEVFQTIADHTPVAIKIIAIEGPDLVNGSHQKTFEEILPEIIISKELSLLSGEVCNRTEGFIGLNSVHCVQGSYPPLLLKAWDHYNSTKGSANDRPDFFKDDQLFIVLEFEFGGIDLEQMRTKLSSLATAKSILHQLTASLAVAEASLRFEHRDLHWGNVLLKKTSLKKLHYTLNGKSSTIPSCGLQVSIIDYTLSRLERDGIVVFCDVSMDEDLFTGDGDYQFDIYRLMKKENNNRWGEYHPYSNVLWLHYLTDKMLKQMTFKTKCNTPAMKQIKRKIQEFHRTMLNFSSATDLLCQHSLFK
# [2] = biological target: T1, Serine/threonine-protein kinase haspin (Homo sapiens); details: at 10 µM
# [3] = biological target: Tyrosine-protein kinase HCK (Homo sapiens) (UniProt P08631); details: at 1 µM
# Tyrosine-protein kinase HCK (Homo sapiens), sequence (P08631 2-526 limits assumed): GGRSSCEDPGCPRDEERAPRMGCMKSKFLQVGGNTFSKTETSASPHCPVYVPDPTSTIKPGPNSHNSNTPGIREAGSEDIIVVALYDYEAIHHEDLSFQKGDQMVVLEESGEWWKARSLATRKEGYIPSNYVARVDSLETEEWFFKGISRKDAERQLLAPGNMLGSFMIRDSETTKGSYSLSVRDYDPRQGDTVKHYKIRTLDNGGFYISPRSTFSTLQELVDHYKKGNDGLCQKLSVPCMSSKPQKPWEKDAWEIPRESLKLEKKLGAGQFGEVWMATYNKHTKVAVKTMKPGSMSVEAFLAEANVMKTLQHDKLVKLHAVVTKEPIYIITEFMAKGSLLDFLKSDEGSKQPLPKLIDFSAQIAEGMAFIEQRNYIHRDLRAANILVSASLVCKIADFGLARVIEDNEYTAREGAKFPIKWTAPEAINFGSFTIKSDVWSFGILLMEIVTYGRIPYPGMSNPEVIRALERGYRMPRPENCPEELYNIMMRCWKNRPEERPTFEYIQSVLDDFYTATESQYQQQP
# [4] = biological target: Tyrosine-protein kinase HCK (Homo sapiens) (UniProt P08631); details: at 10 µM
# [5] = biological target: Tyrosine-protein kinase HCK (Homo sapiens) (UniProt P08631); details: at 1 µM; remark: listed apart in the source
# [6] = biological target: Tyrosine-protein kinase HCK (Homo sapiens) (UniProt P08631); details: at 10 µM; remark: listed apart in the source
# [7] = biological target: Insulin-like growth factor 1 receptor (Homo sapiens) (UniProt P08069); details: at 1 µM
# Insulin-like growth factor 1 receptor (Homo sapiens), sequence (P08069 31-736 limits assumed): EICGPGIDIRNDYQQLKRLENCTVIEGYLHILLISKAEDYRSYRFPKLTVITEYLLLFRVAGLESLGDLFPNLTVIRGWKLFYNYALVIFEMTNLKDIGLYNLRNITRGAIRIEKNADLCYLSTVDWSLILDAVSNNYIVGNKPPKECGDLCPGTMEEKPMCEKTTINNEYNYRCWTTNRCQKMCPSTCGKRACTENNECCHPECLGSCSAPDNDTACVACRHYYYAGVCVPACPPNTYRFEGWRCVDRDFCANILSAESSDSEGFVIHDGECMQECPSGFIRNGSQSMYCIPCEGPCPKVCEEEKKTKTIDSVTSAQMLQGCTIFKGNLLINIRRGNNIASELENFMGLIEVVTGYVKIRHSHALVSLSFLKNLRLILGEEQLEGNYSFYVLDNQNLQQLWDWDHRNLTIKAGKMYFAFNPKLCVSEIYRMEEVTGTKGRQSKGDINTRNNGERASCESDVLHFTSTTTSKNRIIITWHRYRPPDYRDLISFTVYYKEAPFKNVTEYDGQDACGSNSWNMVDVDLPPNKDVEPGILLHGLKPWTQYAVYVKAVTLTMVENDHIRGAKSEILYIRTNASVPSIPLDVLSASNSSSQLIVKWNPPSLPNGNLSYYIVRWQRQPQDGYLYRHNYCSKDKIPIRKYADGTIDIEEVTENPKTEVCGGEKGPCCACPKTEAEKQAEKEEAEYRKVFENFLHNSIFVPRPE
# Insulin-like growth factor 1 receptor (Homo sapiens), sequence (P08069 741-1367 limits assumed): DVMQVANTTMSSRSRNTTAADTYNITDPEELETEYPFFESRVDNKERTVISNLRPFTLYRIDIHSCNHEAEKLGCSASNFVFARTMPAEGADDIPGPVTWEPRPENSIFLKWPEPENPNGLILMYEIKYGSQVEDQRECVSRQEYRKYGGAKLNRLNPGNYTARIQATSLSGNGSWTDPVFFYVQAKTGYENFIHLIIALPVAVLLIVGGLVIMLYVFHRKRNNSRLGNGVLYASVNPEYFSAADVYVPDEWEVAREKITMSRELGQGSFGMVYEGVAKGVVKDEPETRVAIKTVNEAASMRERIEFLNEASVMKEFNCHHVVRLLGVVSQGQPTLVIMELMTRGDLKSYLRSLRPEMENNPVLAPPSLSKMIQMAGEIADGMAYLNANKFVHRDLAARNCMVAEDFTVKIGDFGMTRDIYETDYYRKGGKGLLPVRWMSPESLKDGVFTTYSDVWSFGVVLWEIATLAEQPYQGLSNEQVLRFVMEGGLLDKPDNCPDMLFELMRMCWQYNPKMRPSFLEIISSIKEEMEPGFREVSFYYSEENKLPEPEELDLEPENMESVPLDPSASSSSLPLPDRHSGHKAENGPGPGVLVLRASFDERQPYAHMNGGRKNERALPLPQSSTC
# [8] = biological target: T2, Protein kinase C zeta type (Homo sapiens) (UniProt Q05513); details: at 10 µM
# T2 sequence (whole entry): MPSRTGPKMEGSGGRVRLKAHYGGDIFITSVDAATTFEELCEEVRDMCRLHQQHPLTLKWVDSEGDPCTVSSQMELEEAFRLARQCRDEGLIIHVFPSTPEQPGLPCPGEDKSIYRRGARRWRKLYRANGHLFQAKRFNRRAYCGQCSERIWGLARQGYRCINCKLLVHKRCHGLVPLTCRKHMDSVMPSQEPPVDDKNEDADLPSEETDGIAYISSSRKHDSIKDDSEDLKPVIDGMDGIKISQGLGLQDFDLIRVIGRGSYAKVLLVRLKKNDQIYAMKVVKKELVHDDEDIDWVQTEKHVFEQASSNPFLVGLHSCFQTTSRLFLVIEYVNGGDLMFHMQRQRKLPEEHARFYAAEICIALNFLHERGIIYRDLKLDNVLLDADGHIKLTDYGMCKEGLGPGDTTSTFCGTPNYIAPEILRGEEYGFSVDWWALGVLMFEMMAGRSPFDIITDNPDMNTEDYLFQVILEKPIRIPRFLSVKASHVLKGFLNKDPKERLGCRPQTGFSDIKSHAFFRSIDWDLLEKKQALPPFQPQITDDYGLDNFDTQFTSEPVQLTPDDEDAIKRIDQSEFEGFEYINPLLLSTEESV
# [9] = biological target: Protein kinase C eta type (Homo sapiens) (UniProt P24723); details: at 1 µM
# Protein kinase C eta type (Homo sapiens), sequence (P24723 whole entry): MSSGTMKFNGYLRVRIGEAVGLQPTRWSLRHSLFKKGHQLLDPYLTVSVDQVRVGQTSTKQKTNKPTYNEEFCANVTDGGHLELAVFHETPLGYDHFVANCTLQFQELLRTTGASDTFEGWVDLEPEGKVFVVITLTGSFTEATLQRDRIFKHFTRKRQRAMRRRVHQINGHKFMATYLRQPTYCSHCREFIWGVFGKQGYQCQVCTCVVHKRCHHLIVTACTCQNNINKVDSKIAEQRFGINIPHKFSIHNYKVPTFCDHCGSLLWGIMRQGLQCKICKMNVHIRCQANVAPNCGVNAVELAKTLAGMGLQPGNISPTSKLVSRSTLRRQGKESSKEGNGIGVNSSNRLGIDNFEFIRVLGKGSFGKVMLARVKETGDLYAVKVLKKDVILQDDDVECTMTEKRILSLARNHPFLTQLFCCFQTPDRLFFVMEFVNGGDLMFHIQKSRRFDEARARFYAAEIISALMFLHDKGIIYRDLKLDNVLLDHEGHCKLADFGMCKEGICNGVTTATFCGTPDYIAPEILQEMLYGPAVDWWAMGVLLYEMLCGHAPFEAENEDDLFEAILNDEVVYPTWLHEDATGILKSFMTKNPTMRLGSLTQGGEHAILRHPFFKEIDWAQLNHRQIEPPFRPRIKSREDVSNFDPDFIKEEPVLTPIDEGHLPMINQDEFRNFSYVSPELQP
# [10] = biological target: Protein kinase C eta type (Homo sapiens) (UniProt P24723); details: at 10 µM
# [11] = biological target: Protein kinase C theta type (Homo sapiens) (UniProt Q04759); details: at 1 µM
# Protein kinase C theta type (Homo sapiens), sequence (Q04759 whole entry, looked up): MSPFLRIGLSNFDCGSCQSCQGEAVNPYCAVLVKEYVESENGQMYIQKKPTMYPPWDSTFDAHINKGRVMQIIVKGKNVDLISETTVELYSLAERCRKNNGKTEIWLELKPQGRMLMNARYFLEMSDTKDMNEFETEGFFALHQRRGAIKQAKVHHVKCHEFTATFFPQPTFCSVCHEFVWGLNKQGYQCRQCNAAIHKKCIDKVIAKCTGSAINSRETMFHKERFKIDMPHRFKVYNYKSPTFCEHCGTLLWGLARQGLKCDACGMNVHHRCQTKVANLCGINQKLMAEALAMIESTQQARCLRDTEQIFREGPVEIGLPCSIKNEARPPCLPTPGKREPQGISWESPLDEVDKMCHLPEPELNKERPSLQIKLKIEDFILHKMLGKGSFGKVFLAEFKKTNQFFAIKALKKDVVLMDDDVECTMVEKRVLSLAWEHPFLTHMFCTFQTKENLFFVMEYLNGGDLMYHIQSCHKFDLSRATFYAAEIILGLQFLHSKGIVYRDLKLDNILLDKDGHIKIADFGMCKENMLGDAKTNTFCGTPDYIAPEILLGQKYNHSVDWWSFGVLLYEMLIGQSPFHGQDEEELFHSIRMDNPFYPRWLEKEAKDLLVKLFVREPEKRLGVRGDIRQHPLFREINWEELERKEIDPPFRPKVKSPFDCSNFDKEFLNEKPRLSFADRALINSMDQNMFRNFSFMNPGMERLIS
# [12] = biological target: Protein kinase C theta type (Homo sapiens) (UniProt Q04759); details: at 10 µM
# [13] = biological target: T3, Protein kinase C iota type (Homo sapiens) (UniProt P41743); details: at 1 µM
# T3 sequence (whole entry): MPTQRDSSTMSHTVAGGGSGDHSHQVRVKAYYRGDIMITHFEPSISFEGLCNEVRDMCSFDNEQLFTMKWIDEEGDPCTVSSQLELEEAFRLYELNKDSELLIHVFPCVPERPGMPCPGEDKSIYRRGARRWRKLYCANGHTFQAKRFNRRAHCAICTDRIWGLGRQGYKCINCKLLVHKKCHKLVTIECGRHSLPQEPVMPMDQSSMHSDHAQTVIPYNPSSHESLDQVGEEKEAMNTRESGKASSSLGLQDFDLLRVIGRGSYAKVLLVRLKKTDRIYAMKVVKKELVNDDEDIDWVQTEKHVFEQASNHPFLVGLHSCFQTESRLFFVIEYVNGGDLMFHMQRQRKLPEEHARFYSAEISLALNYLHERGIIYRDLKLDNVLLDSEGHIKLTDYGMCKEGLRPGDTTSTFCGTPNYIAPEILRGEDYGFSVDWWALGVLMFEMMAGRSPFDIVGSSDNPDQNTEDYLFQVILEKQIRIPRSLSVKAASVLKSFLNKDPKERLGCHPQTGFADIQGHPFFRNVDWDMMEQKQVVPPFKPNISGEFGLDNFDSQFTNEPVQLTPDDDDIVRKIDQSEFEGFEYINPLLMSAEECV
# [14] = biological target: T3, Protein kinase C iota type (Homo sapiens); details: at 10 µM
# [15] = biological target: T4, Serine/threonine-protein kinase D1 (Homo sapiens) (UniProt Q15139); details: at 1 µM
# T4 sequence (whole entry): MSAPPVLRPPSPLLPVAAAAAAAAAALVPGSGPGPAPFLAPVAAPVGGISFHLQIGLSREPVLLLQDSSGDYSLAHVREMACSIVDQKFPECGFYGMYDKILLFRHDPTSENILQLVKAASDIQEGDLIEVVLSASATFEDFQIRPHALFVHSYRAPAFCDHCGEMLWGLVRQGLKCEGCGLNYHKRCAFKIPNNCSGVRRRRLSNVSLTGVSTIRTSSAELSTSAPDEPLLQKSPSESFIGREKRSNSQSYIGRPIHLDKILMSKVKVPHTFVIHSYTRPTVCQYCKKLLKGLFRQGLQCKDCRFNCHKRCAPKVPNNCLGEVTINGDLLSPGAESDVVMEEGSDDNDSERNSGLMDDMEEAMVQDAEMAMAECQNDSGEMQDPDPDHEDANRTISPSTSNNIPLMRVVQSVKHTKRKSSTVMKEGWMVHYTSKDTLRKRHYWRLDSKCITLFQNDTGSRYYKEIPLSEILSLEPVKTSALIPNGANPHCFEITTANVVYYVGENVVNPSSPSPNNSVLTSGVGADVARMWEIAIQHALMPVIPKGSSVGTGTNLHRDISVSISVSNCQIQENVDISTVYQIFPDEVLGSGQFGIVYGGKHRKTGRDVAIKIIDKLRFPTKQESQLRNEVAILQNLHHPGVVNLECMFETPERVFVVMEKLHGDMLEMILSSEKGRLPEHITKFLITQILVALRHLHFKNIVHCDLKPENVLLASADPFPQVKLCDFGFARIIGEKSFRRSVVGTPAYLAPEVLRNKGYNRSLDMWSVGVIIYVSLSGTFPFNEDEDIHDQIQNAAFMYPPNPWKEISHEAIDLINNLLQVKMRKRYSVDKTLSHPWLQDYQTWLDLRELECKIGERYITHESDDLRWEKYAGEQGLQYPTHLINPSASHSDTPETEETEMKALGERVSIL
# [16] = biological target: T4, Serine/threonine-protein kinase D1 (Homo sapiens); details: at 10 µM
# [17] = biological target: Homeodomain-interacting protein kinase 3 (Homo sapiens) (UniProt Q9H422); details: at 10 µM
# Homeodomain-interacting protein kinase 3 (Homo sapiens), sequence (Q9H422 whole entry, looked up): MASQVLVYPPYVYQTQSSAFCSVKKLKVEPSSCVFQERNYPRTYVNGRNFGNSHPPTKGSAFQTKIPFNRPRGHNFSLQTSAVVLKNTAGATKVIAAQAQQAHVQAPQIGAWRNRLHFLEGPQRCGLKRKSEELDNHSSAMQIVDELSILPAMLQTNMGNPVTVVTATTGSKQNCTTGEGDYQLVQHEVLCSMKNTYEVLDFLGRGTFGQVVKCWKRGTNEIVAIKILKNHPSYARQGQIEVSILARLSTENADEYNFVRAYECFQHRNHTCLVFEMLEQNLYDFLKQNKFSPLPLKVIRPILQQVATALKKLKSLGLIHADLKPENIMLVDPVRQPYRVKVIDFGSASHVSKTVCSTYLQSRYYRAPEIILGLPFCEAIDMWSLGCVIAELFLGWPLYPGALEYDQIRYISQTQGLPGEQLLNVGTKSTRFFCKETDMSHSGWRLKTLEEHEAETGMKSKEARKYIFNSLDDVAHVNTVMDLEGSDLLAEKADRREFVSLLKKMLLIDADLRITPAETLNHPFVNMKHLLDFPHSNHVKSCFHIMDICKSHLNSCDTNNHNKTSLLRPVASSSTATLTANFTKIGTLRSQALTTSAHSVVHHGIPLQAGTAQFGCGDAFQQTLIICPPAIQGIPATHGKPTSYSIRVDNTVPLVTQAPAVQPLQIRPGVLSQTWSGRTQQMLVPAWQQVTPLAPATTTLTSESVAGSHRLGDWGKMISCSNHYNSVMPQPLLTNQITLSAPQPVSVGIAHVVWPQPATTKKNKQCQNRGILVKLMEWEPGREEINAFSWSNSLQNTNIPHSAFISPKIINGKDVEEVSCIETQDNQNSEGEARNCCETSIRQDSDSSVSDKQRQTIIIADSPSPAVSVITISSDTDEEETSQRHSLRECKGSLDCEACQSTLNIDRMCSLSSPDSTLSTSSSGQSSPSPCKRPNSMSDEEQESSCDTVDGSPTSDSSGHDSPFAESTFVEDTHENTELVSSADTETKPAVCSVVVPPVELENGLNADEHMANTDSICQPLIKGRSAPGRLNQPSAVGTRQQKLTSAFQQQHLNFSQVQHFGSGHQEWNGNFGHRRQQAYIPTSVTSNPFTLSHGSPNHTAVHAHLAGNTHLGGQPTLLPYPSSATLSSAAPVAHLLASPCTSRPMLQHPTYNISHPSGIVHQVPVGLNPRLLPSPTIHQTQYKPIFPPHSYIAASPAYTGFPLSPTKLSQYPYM
# [18] = biological target: Insulin-like growth factor 1 receptor (Homo sapiens) (UniProt P08069); details: at 10 µM
# [19] = biological target: T5, Serine/threonine-protein kinase D2 (Homo sapiens) (UniProt Q9BZL6); details: at 1 µM
# T5 sequence (whole entry): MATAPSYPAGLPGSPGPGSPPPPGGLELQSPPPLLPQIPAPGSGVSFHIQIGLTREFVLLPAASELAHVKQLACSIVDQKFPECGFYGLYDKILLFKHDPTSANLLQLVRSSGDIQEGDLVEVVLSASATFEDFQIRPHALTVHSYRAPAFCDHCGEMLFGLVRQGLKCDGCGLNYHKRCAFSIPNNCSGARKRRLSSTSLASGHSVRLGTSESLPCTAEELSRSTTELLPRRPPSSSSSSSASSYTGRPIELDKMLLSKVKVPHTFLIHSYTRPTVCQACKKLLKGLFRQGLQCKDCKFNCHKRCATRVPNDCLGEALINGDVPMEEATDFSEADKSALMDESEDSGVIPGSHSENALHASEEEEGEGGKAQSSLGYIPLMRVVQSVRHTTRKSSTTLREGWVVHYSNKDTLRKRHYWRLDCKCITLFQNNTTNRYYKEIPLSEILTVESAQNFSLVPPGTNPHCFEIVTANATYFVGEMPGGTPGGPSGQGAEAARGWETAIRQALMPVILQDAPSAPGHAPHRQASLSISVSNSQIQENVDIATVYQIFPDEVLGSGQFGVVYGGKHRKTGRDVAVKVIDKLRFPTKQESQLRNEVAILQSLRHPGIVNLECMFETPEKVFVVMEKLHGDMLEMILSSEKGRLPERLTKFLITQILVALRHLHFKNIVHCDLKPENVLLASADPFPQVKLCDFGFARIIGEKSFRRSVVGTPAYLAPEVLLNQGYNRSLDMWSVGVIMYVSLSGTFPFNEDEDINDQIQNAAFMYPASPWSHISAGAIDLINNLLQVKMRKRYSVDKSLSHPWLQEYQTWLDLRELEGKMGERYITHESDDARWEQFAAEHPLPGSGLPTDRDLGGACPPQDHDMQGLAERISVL
# [20] = biological target: T5, Serine/threonine-protein kinase D2 (Homo sapiens); details: at 10 µM
SMILES,residual activity [1] [%],residual activity [2] [%],residual activity [3] [%],residual activity [4] [%],residual activity [5] [%],residual activity [6] [%],residual activity [7] [%],residual activity [8] [%],residual activity [9] [%],residual activity [10] [%],residual activity [11] [%],residual activity [12] [%],residual activity [13],residual activity [14] [%],residual activity [15] [%],residual activity [16] [%],residual activity [17] [%],residual activity [18] [%],residual activity [19] [%],residual activity [20] [%]
Cc1cncc2cccc(S(=O)(=O)N3CCCN(C(=O)CN)C[C@H]3C)c12,91,62,69,60,98,73,134,50,27,4,21,3,82% (inactive),75,83,71,–,–,–,–
COc1cc2ncnc(Nc3ccc(Oc4ccccc4)cc3)c2cc1OC,–,–,4,5,20,3,117,104,98,83,108,112,90% (inactive),76,95,103,105,112,106,106
CC#CC(=O)Nc1cc2c(Nc3ccc(F)c(Cl)c3)ncnc2cn1,119,98,85,88,95,88,147,103,90,84,96,96,87% (inactive),106,89,84,95,86,105,114
Nc1cccc(-c2cc3c(Oc4cccc(O)c4)ncnc3[nH]2)c1,86,45,4,1,-3,-1,99,–,83,64,88,57,–,99,80,51,–,124,99,54
N#CCCc1ccc2c(c1)-c1[nH]c3ccc([N+](=O)[O-])cc3c1CC(=O)N2,–,74,30,6,27,16,117,41,–,–,–,–,–,67,–,76,–,144,–,–
Nc1nc(Nc2ccc(S(N)(=O)=O)cc2)nn1C(=S)Nc1c(F)cccc1F,–,–,10,4,13,1,109,77,30,4,10,2,–,80,2,4,21,98,45,6
CC(C)n1cnc2c(NCc3ccccc3)nc(NCCCO)nc21,101,95,81,70,84,81,78,107,88,81,91,94,109% (inactive),105,91,72,106,103,103,96
CN(C)CCCn1cc(C2=C(c3c[nH]c4ccccc34)C(=O)NC2=O)c2ccccc21,43,12,74,54,113,84,127,16,–,–,–,–,74% (inactive),47,108,43,35,–,–,82
CNc1cc2c(Nc3cccc(Br)c3)ncnc2cn1,109,53,68,30,62,50,118,118,80,90,100,94,94% (inactive),102,86,49,96,109,104,98
c1ccc(-c2n[nH]c3c2oc2ccccc23)cc1,90,48,71,51,98,81,–,117,91,85,98,96,90% (inactive),79,–,72,61,139,–,–
CCN(CC)C(=O)c1ccc(Nc2nc(OCC3CCCCC3)c3nc[nH]c3n2)cc1,–,–,31,5,43,7,–,95,–,55,78,39,99% (inactive),103,72,23,62,–,93,51
c1ccc2c(-c3ccncc3)c[nH]c2c1,48,8,68,65,104,89,–,84,64,17,88,70,89% (inactive),67,87,69,91,–,104,106
O=C1Nc2ccc(Br)cc2/C1=C\c1cc2c([nH]1)CCCC2,–,–,59,52,–,–,–,102,102,73,100,99,84% (inactive),78,–,–,76,128,–,106
O=C1Nc2ccccc2/C1=C1/Nc2ccccc2/C1=N\OCCC(O)CO (centres undefined),13,11,4,0,8,7,25,104,–,–,66,29,113% (inactive),–,73,32,56,2,101,76
CC(=O)O/N=C1\C(=C2\C(=O)Nc3cc(Br)ccc32)Nc2ccccc21,93,74,22,9,3,-1,142,95,101,106,97,96,104% (inactive),103,85,–,76,110,104,102
